Test results taken from article PMC4552634, “A New Set of Chemical Starting Points with Plasmodium falciparum Transmission-Blocking Potential for Antimalarial Drug Discovery” (PLoS ONE, 2015).
Screen size: about 13,000 compounds; about 3,200 (25%) showed an effect of 50% or more. The list shows a part of the results.

tested on: P. falciparum stage V gametocytes; parameters: BacTiter-Glo ATP luminescence viability of purified stage V gametocytes in 384-well plates, per cent inhibition versus DMSO; details: 48 h, 5 µM; inhibitor

SMILES	% Inhibition [%]
c1ccc(Oc2ccc(Nc3ccnc(Nc4cccc(CNCCCN5CCOCC5)c4)n3)cc2)cc1 [TCMDC-138615]	95.32
O=C(NC(=O)c1ccccc1O)c1ccccc1O [TCMDC-125868]	4.896
CCn1c(Sc2ccc(C#N)c([N+](=O)[O-])c2)nnc1-c1ccc(Cl)cc1 [TCMDC-135597]	65
CC1CCCN1Cc1ccc(-c2ccc3c(=O)cc(CCc4cccc(F)c4F)n(CC(=O)N(C)Cc4ccc(-c5ccc(C(F)(F)F)cc5)cc4)c3n2)cc1 (stereo not drawn) [TCMDC-136564]	30.5
Cc1[nH]c(C)c(-c2ccc(-c3ccc(OCC(F)(F)F)cc3)nc2)c(=O)c1Cl [TCMDC-132306]	43.23
Nc1nc(N)c2c(Cl)c(CNc3cccc(C(=O)O)c3)ccc2n1 [TCMDC-138268]	-3.552
Cc1ccc(C(=O)NC2CCN(CCNC(=O)Nc3cc(C)nc4ccccc34)CC2)cc1 [TCMDC-136172]	-7.111
Cc1cc(Nc2cccc(C#N)c2)nc(Nc2ccccc2C)n1 [TCMDC-133471]	-8.734
CS(=O)(=O)c1ccc(CCNCc2ccc(-c3ccc(CN(C(=O)C4CC(=O)c5ccccc54)C4CCN(Cc5ccccc5)CC4)cc3)nc2)cc1 (stereo not drawn) [TCMDC-141605]	41.88
FC(F)(F)c1ccc2nccc(NN=Cc3cccnc3)c2c1 [TCMDC-142021]	-27.85
O=C(NCc1cccs1)[C@H](Cc1ccccc1)Nc1ccnc(NCCc2ccccc2)n1 [TCMDC-134810]	62.6
O=C(NCCCCCN1CCCN(C(=O)Nc2ccc(F)c(C(F)(F)F)c2)CC1)C1CC1c1ccc(Cl)c(Cl)c1 (centres unmarked) [TCMDC-136254]	10.75
Cc1ccc(NC(=O)NC2CCN(c3ccnc4ccccc34)CC2)cc1 [TCMDC-133588]	13.19
NC(N)=Nc1ccc(OCCCCCOc2ccc(N=C(N)N)cc2Br)c(Br)c1 [TCMDC-137543]	77.55
OCC1CCCCN1Cc1cccc(-c2cccc(-c3nc4ccccc4[nH]3)c2)c1 (stereo not drawn) [TCMDC-133835]	-3.731
CC(=O)Nc1ccc(C#Cc2ccc(-c3c(C)[nH]c(C)c(Cl)c3=O)cc2)cc1 [TCMDC-135653]	34.03
C=CCc1cc(OC)ccc1OCCCOc1c(C)nc(N)nc1N [TCMDC-131358]	1.5
CS(=O)(=O)Cc1ccc(Nc2nccc(N3CCCc4cc(NC(=O)Nc5cccc(C(F)(F)F)c5)ccc43)n2)cc1 [TCMDC-134309]	69.84
N#Cc1ccc(-c2ccc(C(=O)NCCCCN3CCC(c4ccc5c(c4OCC(N)=O)CCCC5)CC3)nc2)cc1 [TCMDC-135212]	23.96
COCCNCC(O)Cn1c2ccc(Cl)cc2c2cc(Cl)ccc21 (centres unmarked) [TCMDC-123535]	54.28
C[C@H](NC(=O)c1c(CN2CCC(N3CCCCC3=O)CC2)c(-c2cccs2)nc2ccccc12)C1CCCCC1 [TCMDC-141620]	-63.06
CCC(CCON1C(N)=NC(N)=NC1(C)C)c1ccc(Cl)c(Cl)c1 (centres unmarked) [TCMDC-131702]	42.49
CCc1ccc(Cc2cnc3nc(N)nc(N)c3c2C)cc1 [TCMDC-137686]	14.74
COc1ccc(C(c2ccc(N(C)C)cc2)c2ccc(N(C)C)cc2)cc1 [TCMDC-125652]	48.26

SMILES	% Inhibition [%]
O=C(CC1NC(=O)c2ccccc21)Nc1ccc(-c2cccc(-c3nc4ccc(C(F)(F)F)cc4[nH]3)c2)cc1 (centres unmarked) [TCMDC-137092]	-11.47
Cc1cccc2nc(-c3cccc(-c4cccc(C(=O)NCCN5CCCC5)c4)c3)[nH]c12 [TCMDC-132323]	21.11
Cc1cc(OCc2ccccc2)c(OCc2ccccc2)cc1C(O)CN(C)Cc1ccccc1 (centres unmarked) [TCMDC-131246]	18.13
Oc1ccc(CC2CCCN(c3nc(NCCCOc4ccccc4-c4ccccc4)nc(N4CCNCC4)n3)C2)cc1 (stereo not drawn) [TCMDC-134279]	106
CCn1c2c(c(=N)c3ccccc31)CCC2 [TCMDC-125756]	-4.824
CC1CCc2c(C(=O)N3CCc4ccccc4C3)csc2C1 (centres unmarked) [TCMDC-123624]	13.04
COc1cccc(CN2CCCC(CCC(=O)Nc3ccc(C(F)(F)F)cc3)C2)c1O (centres unmarked) [TCMDC-124616]	-32.93
CCC(C)(CC)C(=O)n1ncc2c3c(N)nc(N)nc3ccc21 [TCMDC-137335]	-46.13
Cc1cccc2nc(-c3ccc(-c4cccc(CN5CCN(CC6CCCN(C)C6)CC5)c4)s3)[nH]c12.O=C(O)C(F)(F)F (centres unmarked) [TCMDC-133909]	55.65
CCOC(=O)N/N=C/[C@H](CCc1ccccc1)NC(=O)[C@H](CC(C)C)NC(=O)c1cc2cccc(OC)c2o1 [TCMDC-135928]	10.67
c1ccc(CN2CCC(NCc3ccc(-c4cncc5ccccc45)cc3)CC2)cc1 [TCMDC-134153]	14.12
NC(N)=Nc1nccc(NCc2ccccc2)n1 [TCMDC-141971]	14.91
CC(Cc1ccc(OCC(=O)NCC2CCN(CCc3cccc(Cl)c3)CC2)cc1)NCCc1cccc(Cl)c1 (centres unmarked) [TCMDC-139834]	46.25
CC(C)Nc1ccc(Nc2ccnc3cc4ccccc4cc23)cc1 [TCMDC-123916]	-35.26
CCn1c(=O)c(C(=O)Nc2cc(Cl)c(OC)cc2OC)nc2ccccc21 [TCMDC-125064]	-72.41
CN(CCCN(C)c1cc(NC(=O)c2ccc(F)cc2)ccn1)Cc1cccc(O)c1 [TCMDC-134954]	-6.57
Oc1ccc(CCNc2nc(NCc3ccccc3-c3ccc(C(F)(F)F)cc3)nc(N3CCCNCC3)n2)cc1 [TCMDC-133388]	24.02
COc1ccc(S(=O)(=O)NCCC2CCN(CCCCCNC(=O)C=Cc3ccc(Cl)c(Cl)c3)CC2)cc1 [TCMDC-139584]	28.62
CCN1CCN(c2ccc(Nc3c4ccccc4nc4ccccc34)cc2)CC1 [TCMDC-124255]	96.72
CCCC(=O)Nc1ccc(OCCCN(Cc2ccccc2F)c2ccc(C#N)c(C(F)(F)F)c2)cc1 [TCMDC-135449]	24.41
CCNc1cc(C(=O)N[C@@H](Cc2ccccc2)[C@H](O)CNC2(C)CCCCC2)cc(N2CCCCS2(=O)=O)c1 [TCMDC-134703]	93.77
CCOC(=O)c1[nH]c(-c2ccc(-c3ccccc3)cc2)nc1N [TCMDC-131797]	-4.943
CCc1c(CCNCCCCCCNCCc2ccc(OC)c(OC)c2C)ccc(OC)c1OC [TCMDC-132051]	107.2
O=S(=O)(NCCN1CCCC1)c1cccc(-c2ccccc2CNC2Cc3ccccc3C2)c1 [TCMDC-132212]	102.4

SMILES	% Inhibition [%]
C=CCn1c(SCC(=O)Nc2cc(Cl)ccc2Cl)nc2sc(C)cc2c1=O [TCMDC-124996]	8.476
COc1cc(F)c2ncc(Cl)c(CCN3CCC(NCc4ccc5c(c4)OCCO5)CC3)c2c1 [TCMDC-135624]	2.949
CCn1c(-c2nonc2N)nc2cnc(Oc3cccc(NC(=O)c4ccc(OCCN(C(C)C)C(C)C)cc4)c3)cc21 [TCMDC-135777]	-15.21
COc1ccc(CN2CCN(CCOC(c3ccccc3)c3ccccc3)CC2)c(O)c1 [TCMDC-135693]	26.17
NC(=O)c1ccc(NCC(=O)Nc2cccc(-c3cccc(-c4nc5ccc(F)cc5[nH]4)c3)c2)cc1 [TCMDC-132163]	90.29
OCCN1CCN(Cc2ccc(-c3ccc(-c4nc5ccc(C(F)(F)F)cc5[nH]4)s3)cc2)CC1 [TCMDC-133034]	6.44
COc1cccc(C2(c3cccc(OC)c3)N=C(N)N(CCCc3ccccc3)C2=O)c1 [TCMDC-136492]	-28.16
COc1cccc(C(=O)Nc2ccc(Nc3nc(C)cc(N4CCCCC4)n3)cc2)c1OC [TCMDC-124963]	-19.94
CCCNCc1ccc(-c2ccc(CN(Cc3ccc4c(c3)OCO4)C(=O)[C@H]3CCCO3)cc2)nc1 [TCMDC-141531]	105.6
c1ccc2[nH]c(-c3ccc(-c4ccc(CN5CCCCC5)cc4)s3)nc2c1 [TCMDC-136768]	35.93
Cc1ccccc1C1CCN(c2ncc(C(=O)Nc3ccccc3)cc2Cl)CC1 [TCMDC-134630]	-30.75
CNC(=O)COc1ccc(Nc2nnc(-c3ccc(C)c(S(=O)(=O)NCC4CCCO4)c3)c3ccccc23)cc1 (stereo not drawn) [TCMDC-125616]	3.105
CN(C)CCNCc1ccc(-c2ccc3c(Nc4ccc(Cl)cc4F)ccnc3c2)o1 [TCMDC-138391]	96.42
CCn1c(C(C)C)cc2c3c(N)nc(N)nc3ccc21 [TCMDC-137856]	56.38
FC(F)c1nc2ccccc2n1-c1nc(N2CCOCC2)nc(N2CCOCC2)n1 [TCMDC-137004]	98.45
Cc1cccc2[nH]c(-c3ccc(-c4ccc(NC(=O)NCc5ccc(F)cc5)cc4)cc3)nc12 [TCMDC-133302]	17.3
O=C(N1CCN(c2ccnc3cc4c(cc23)N(Cc2ccccc2)CC4)CC1)C(F)(F)F [TCMDC-140138]	5.48
COc1cc2c(cc1OC)C(C(=O)Nc1cc(OC)c(OC)c(OC)c1)C(c1ccc(SC)cc1)N(C)C2=O (stereo not drawn) [TCMDC-125151]	59.65
COc1ccc2nc(Nc3nc(-c4ccccn4)cs3)sc2c1 [TCMDC-125541]	1.427
Cc1cc(=O)oc2c1ccc1oc(C(O)c3ccc(Cl)cc3)c(C)c12 (centres unmarked) [TCMDC-123999]	-9.04
COCCOc1ccc(Nc2nccc(-c3c(-c4cccc(NC(=O)c5c(F)cccc5F)c4)nn4ccccc34)n2)cc1F [TCMDC-135995]	27.09
Oc1ccccc1CCNC1CCc2ccccc2C1 (centres unmarked) [TCMDC-137890]	12.83
Clc1ccc2c(NN=Cc3ccccc3)ccnc2c1 [TCMDC-123962]	-43
